From PubChem BioAssay
Activity calls are given as the source filed them.

How the values were obtained:
[1] = tested on: Human papillomavirus type 1a protein E7 (residues 44-93); experiment: HPV1a E7 fragment binders on microarrays, primary screen, biochemical, small-molecule microarray, residues 44-93, 635 nm fluorescence (AID 1108); conditions: small-molecule microarray binding, fluorescence 635 nm; higher = more signal;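 further: E7 fragment applied at 1 µg/mL in TBST for 1 h at 4 C; score combines spot fluorescence with its signal to noise ratio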
[2] = modulators of HCV replicon luciferase signal, primary screen, HCV replication inhibitor project, Huh7 cells, luciferase reporter (AID 1109); conditions: 48 h, higher = more signal;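 further: huh7 hepatoma cells harbouring a luciferase neomycin HCV replicon reporter; luciferase luminescence as measure of HCV replicon replication; test concentration not given here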
[3] = molecular target: Left-right determination factor 2 (Homo sapiens) (UniProt O00292); experiment: LEFTY2 binders on small-molecule microarrays, primary screen, biochemical, small-molecule microarray, 635 nm fluorescence scan (AID 1110); conditions: LEFTY2 binding, higher = more signal
[4] = molecular target: Calmodulin-1 (Homo sapiens) (UniProt P0DP23); experiment: CALM1 binders on microarrays, EGTA buffer, profiling panel, biochemical, small-molecule microarray, Cy5-labelled CALM1 (AID 1111); conditions: Cy5-CALM1 binding fluorescence, higher = more signal;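 further: labelled calmodulin applied in Tris saline Tween buffer holding calcium plus EGTA and DTT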
[5] = molecular target: Calmodulin-1 (Homo sapiens) (UniProt P0DP23); experiment: calcium-bound CALM1 binders on microarrays, profiling panel, artefact control for SMM control-protein annotation, biochemical, small-molecule microarray, Cy5-labelled CALM1, plus calcium (AID 1112); conditions: Cy5-CALM1 binding fluorescence, higher = more signal;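 further: score merges spot fluorescence with signal to noise from triplicate slides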
[6] = small-molecule microarray binders of probe aWnt5a, primary screen, biochemical, biotinylated probe, 635/667 nm fluorescence (AID 1113); conditions: higher = more signal;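 further: score merges 667 nm fluorescence intensity with signal-to-noise per printed feature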
[7] = small-molecule microarray binders of probe aShh, primary screen, biochemical, biotinylated probe, 635/667 nm fluorescence (AID 1114); conditions: higher = more signal;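 further: probe is biotin-labelled aShh protein from a stem cell growth factor screen; measures binding of labelled protein to compounds printed on the slide; score merges feature fluorescence at 667 nm with signal-to-noise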
[8] = small-molecule microarray binders of probe aNog, primary screen, biochemical, biotinylated probe, 635/667 nm fluorescence (AID 1115); conditions: higher = more signal;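 further: probe is biotinylated aNog protein used at 0.15 µg/mL for 1 h at 4 C; z-score combines 667 nm fluorescence of each spot with its signal to noise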
[9] = molecular target: Torsin-1A-interacting protein 1 (Homo sapiens) (UniProt Q5JTV8); experiment: LAP1 binders from COS7 cell lysate, primary screen, small-molecule microarray, 635/667 nm fluorescence (AID 1116); conditions: COS7-hLAP1 lysate binding, 635 nm fluorescence, higher = more signal
[10] = molecular target: Alpha-bungarotoxin (Bungarus multicinctus) (UniProt P60615); experiment: alpha-bungarotoxin binders on microarray, profiling panel, artefact control for SMM control protein annotation, biochemical, small-molecule microarray, Alexa647 label, 635/667 nm fluorescence (AID 1117); conditions: alpha-BTX-A647 binding fluorescence, higher = more signal
Albumin (Bos taurus) = Albumin (Bos taurus) (UniProt P02769); experiment: bovine serum albumin binders on microarray, profiling panel, artefact control for SMM control protein annotation, biochemical, small-molecule microarray, Alexa647 label, 635/667 nm fluorescence (AID 1118); conditions: BSA-A647 binding, fluorescence 635 nm, higher = more signal;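 further: score merges 667 nm emission intensity and signal-to-noise per printed compound spot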
[11] = small-molecule microarray binders of probe aXIP, primary screen, biochemical, NeuroSMM set, 635/667 nm fluorescence (AID 1119); conditions: higher = more signal, called active from +8 up or from −8 down;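 further: probe is the protein aXip251-270 applied at 1 µg/mL to compound-printed slides; binding of probe to printed compounds measured as 667 nm fluorescence plus signal to noise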
[12] = small-molecule binders of probe aNOTCH3, primary screen, biochemical, small-molecule microarray, 635/667 nm fluorescence (AID 1120); conditions: higher = more signal;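 further: probe is a biotin-tagged antibody raised against NOTCH3 rather than NOTCH3 protein; score merges spot fluorescence near 667 nm with spot signal to noise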
[13] = small-molecule binders of probe aNOTCH2, primary screen, biochemical, small-molecule microarray, 635/667 nm fluorescence (AID 1121); conditions: higher = more signal;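 further: score merges feature fluorescence read at 667 nm with its signal to noise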
[14] = molecular target: Carbonic anhydrase 2 (Homo sapiens) (UniProt P00918); experiment: CAII small-molecule binders, profiling panel, biochemical, small-molecule microarray, Alexa647-labelled CAII (AID 1122); conditions: CAII-A647 binding fluorescence, higher = more signal
[15] = COS7 lysate on small-molecule microarray, probe aHis, 635 nm (AID 1123); conditions: COS7 cell lysate, fluorescence, higher = more signal;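 further: z-score combines 667nm fluorescence intensity with signal-to-noise per printed compound spot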
[16] = compound binding in COS7 lysate, probe aLAP1, primary screen, cell lysate, small-molecule microarray (AID 1124); conditions: probe aLAP1, fluorescence, higher = more signal;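 further: lysate comes from COS7 cells expressing LAP1 and is applied at 0.3 µg/mL; score merges spot fluorescence near 667 nm with signal-to-noise over triplicate slides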
Sam68 (KHDRBS1) = experiment: Sam68 small-molecule binders, primary screen, biochemical, small-molecule microarray, 635 nm fluorescence (AID 1125); conditions: small-molecule microarray binding, higher = more signal;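 further: score merges 667 nm channel intensity with signal to noise over triplicate slides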
[17] = tested on: Chordin-like protein 2 (CHRDL2); experiment: CHRDL2 small-molecule binders, primary screen, biochemical, small-molecule microarray, 635 nm fluorescence (AID 1126); conditions: small-molecule microarray binding, fluorescence 635 nm; higher = more signal;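 further: printed compound slides probed with Chrdl2 protein at 4 µg/mL for 1 h at 4 C; score merges 667 nm emission intensity with signal to noise over three replicate slides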
[18] = molecular target: Concanavalin-A (Canavalia ensiformis) (UniProt P02866); experiment: ConA small-molecule binders, primary screen, artefact control for SMM control protein annotation, biochemical, small-molecule microarray, Alexa647 label, 635 nm (AID 1127); conditions: ConA-A647 binding fluorescence, higher = more signal;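 further: z combines 667 nm emission intensity with signal-to-noise across three replicate slides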
Chain of Concanavalin-A (Canavalia ensiformis) (P02866 whole entry, looked up): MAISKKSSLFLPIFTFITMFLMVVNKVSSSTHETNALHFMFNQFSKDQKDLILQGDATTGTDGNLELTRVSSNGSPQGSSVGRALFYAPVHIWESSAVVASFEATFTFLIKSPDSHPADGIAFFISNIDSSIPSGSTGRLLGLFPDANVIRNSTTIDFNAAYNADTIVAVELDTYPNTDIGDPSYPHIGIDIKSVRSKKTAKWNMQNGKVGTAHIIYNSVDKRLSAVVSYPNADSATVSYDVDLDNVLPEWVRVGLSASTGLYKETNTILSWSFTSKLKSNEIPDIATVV

Chain of Albumin (Bos taurus) (P02769 whole entry, looked up): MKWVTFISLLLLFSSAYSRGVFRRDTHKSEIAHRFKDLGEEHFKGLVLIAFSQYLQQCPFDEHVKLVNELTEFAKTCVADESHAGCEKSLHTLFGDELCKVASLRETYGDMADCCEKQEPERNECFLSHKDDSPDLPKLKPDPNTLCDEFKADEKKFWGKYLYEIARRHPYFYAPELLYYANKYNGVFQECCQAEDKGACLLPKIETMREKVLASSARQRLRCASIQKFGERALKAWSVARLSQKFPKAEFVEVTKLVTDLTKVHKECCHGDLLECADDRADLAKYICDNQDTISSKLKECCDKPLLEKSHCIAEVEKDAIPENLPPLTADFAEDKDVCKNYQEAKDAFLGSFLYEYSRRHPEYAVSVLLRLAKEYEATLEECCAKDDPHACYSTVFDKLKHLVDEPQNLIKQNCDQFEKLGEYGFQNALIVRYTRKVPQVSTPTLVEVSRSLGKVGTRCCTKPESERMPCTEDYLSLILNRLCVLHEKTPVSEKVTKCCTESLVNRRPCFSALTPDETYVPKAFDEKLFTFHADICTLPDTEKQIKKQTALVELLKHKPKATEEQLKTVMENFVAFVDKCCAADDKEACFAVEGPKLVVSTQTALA
Chain of Left-right determination factor 2 (Homo sapiens) (O00292 whole entry, looked up): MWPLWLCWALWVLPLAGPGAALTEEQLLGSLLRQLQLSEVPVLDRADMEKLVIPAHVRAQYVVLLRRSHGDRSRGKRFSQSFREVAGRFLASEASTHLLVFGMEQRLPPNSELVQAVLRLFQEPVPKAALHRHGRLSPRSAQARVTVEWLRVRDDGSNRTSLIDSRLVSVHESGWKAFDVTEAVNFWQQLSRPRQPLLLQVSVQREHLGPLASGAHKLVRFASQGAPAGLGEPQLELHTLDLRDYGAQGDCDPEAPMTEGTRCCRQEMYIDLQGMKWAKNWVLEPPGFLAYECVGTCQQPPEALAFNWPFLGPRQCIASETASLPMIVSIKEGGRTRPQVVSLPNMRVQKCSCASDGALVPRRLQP
Chain of Alpha-bungarotoxin (Bungarus multicinctus) (P60615 whole entry, looked up): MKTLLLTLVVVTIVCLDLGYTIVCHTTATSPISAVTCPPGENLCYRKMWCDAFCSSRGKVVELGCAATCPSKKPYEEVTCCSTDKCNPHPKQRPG
Chain of Torsin-1A-interacting protein 1 (Homo sapiens) (Q5JTV8 whole entry, looked up): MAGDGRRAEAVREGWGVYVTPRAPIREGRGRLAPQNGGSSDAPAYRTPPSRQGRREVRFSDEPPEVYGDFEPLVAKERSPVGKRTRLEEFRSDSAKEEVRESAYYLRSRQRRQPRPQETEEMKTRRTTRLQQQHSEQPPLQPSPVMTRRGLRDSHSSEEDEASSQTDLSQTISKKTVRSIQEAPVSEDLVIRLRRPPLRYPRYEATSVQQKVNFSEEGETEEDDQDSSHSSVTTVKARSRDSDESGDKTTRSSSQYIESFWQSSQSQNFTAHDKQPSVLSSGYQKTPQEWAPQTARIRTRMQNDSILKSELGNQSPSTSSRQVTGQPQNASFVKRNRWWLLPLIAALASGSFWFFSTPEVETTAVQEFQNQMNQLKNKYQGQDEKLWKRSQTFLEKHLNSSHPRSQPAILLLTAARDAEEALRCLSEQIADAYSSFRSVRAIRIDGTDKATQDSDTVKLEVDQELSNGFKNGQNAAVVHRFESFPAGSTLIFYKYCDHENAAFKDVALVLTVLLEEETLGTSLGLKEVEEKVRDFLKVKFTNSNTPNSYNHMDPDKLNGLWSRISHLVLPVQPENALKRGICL

Compound	composite z-score [1]	z-score [2]	composite z-score [3]	composite z-score [4]	composite z-score [5]	composite z-score [6]	composite z-score [7]	composite z-score [8]	composite z-score [9]	composite z-score [10]	composite z-score (Albumin (Bos taurus))	composite Z-score [11]	composite z-score [12]	composite z-score [13]	composite z-score [14]	composite z-score [15]	composite z-score [16]	composite z-score (Sam68 (KHDRBS1))	composite z-score [17]	composite z-score [18]
C=CCNC(=O)[C@H]1[C@@H]2C(=O)O[C@@H](c3ccccc3)[C@@H](c3ccccc3)N2[C@@H](c2ccccc2OCCO)[C@]12C(=O)N(C(=O)OCCOC)c1ccc(C#CC3=CCCCC3)cc12	1.43	-3.34	0.68	1.63	0.49	0.125	0.0915	1.12	0.794	1.4	-0.286	-0.0127 (inactive)	0.345	0.148	0.55	1.33	1.01	1.3	0.51	0.942
CC(C)(C)OC(=O)CC[C@]1(C(=O)N2CCOCC2)N=C(c2ccc(OCCCO)cc2)O[C@H]1c1ccccc1	0.79	-0.304	-0.356	0.0137	-0.031	-0.0459	-0.27	-0.375	1.07	0.109	0.969	-0.131 (inactive)	0.116	-0.17	0.834	2.75	0.135	1.02	-0.267	0.838
CC(=O)n1cc(C(O)C2C=CC3C(=O)N(c4ccccc4)C(=O)C3N2Nc2ccccc2)c2ccccc21 (stereo not given)	-0.175	-1.95	-0.183	0.735	0.671	0.13	1.21	0.974	1.09	1.41	0.408	0.197 (inactive)	0.504	0.207	0.788	1.08	0.697	0.897	0.8	0.183
NC(=O)NCC#Cc1ccc2c(c1)[C@]1(C(=O)N2)[C@H](c2ccc(O)cc2)N2[C@H](c3ccccc3)[C@H](c3ccccc3)OC(=O)[C@H]2[C@@H]1C(=O)Nc1nc2ccccc2s1	0.89	-1.27	0.413	0.563	0.229	0.168	0.246	0.563	0.633	1.23	0.121	0.0296 (inactive)	-0.0259	-0.0203	0.431	0.66	0.11	0.637	1.17	0.962
COCCOC(=O)N1C(=O)[C@@]2(c3cc(C#CC4(O)CCCCCC4)ccc31)[C@H](c1ccccc1OCCO)N1[C@H](c3ccccc3)[C@H](c3ccccc3)OC(=O)[C@H]1[C@@H]2C(N)=O	-0.389	-3.33	0.844	1.06	0.0078	-0.101	0.337	0.347	0.425	1.72	-0.205	-0.02 (inactive)	0.0282	-0.0942	0.378	0.994	-0.394	1.31	0.476	1.15
CCOC(=O)C1=C[C@@H](c2ccccc2)N(S(=O)(=O)c2ccc(C)cc2)[C@H]1c1cccc(Cl)c1	0.242	-1.81	-0.0476	1.64	0.999	0.027	-0.0289	0.568	2.5	2.25	0.895	-0.101 (inactive)	0.224	0.152	0.703	-0.102	0.882	1.31	-0.599	1.11
COc1cc2c(cc1OC)CN(C(=O)[C@H]1[C@@H]3C(=O)O[C@@H](c4ccccc4)[C@@H](c4ccccc4)N3[C@@H](c3ccc(OCCO)cc3)[C@]13C(=O)Nc1ccc(C#CC4(O)CCCCCC4)cc13)CC2	1.43	-1.33	1.15	0.91	0.765	-0.236	-0.882	1.72	0.964	0.691	0.822	-0.195 (inactive)	-0.337	-0.126	0.619	1.52	0.491	1.29	0.739	1.18
CC(C)CN1C(=O)[C@@]2(Cc3ccccc31)c1ccccc1C(=O)N(Cc1ccccc1C(F)(F)F)[C@H]2c1ccc(CO)cc1	-1.57	0.186	-0.584	-0.566	-0.815	-0.2	-0.138	-0.303	-1.07	0.14	-0.139	0.174 (inactive)	-0.172	-0.157	-0.381	-0.562	-0.438	-2.12	-0.846	0.027
COC(=O)[C@]1(CCS(=O)(=O)c2ccccc2)N=C(c2ccc(OCCCO)cc2)O[C@@H]1c1ccccc1CN=[N+]=[N-]	1.41	-2.98	0.0011	0.631	-0.48	0.0785	-0.0035	1.02	0.879	0.969	-0.453	-0.139 (inactive)	0.0357	0.062	0.416	1.95	0.472	1.29	-0.0531	0.848
C=CC[C@@]1(C(=O)N2CCCCC2)N=C(c2ccc(OCCCO)cc2)O[C@@H]1c1ccccc1	0.305	-1.91	0.106	0.506	-0.185	0.141	-0.0243	2.01	1.87	0.497	0.676	-0.221 (inactive)	0.284	0.195	0.57	2.39	1.07	1.29	0.453	0.357
CC(C)C(O)C1C=CC2C(=O)N(C)C(=O)C2N1Nc1ccccc1 (stereo not given)	0.0819	0.247	0.163	0.774	-0.473	0.175	0.679	1.66	2.27	1.25	1.04	0.469 (inactive)	0.585	0.45	0.812	1.86	1.01	1.12	0.164	0.871
CC=CC(O)C1C=CC2C(=O)N(C)C(=O)C2N1Nc1ccc([N+](=O)[O-])cc1[N+](=O)[O-] (stereo not given)	-0.0226	-0.121	-0.324	-0.086	-0.541	-0.148	0.166	0.0471	-0.345	-0.297	0.9	0.236 (inactive)	-0.0932	-0.0351	0.834	1.08	0.146	-0.52	0.001	0.458
C=C(CCCC)/C(=C/C[C@@H](OC(=O)c1ccncc1)c1cccc(OCCO)c1)c1cnc2ccccc2c1	1.3	-1.96	0.742	0.185	-0.472	0.0037	-0.0035	-0.103	1.49	2.58	0.413	0.815 (inactive)	0.272	-0.0495	0.893	1.04	0.327	1.16	1.54	1.1
Cc1ccc(F)cc1S(=O)(=O)N[C@@H]1CCN(Cc2ccc(OC(C)C)cc2)C1	-1.22	-3.58	0.2	-0.892	-1.14	-0.103	-0.153	0.0771	0.224	-0.688	0.175	-0.491 (inactive)	-0.201	-0.154	0.359	-0.453	-0.182	-0.649	0.504	-1.41
CCOC(=O)[C@H]1C/C=C/C[C@H](C(=O)OCC)C(=O)O[C@H]2[C@@H](OC)O[C@H](CO)[C@@H](OC(=O)CCc3ccccc3)[C@@H]2OC1=O	-0.431	-1.85	-1.59	-0.381	0.367	-0.184	-0.0937	1.47	0.162	-0.187	0.191	0.476 (inactive)	0.996	0.0519	-0.207	-0.188	0.715	-0.378	-0.203	-0.233
